Results from PubChem BioAssay (NCATS).
Records with an inconclusive call do not appear. Active and inactive are the calls of the source. Calls come from the whole dose curve; as a rule, active = well fitted curve in the direction sought with a large enough effect; inconclusive = small, poorly fitted or top-dose-only effect, or another doubt; inactive = no such curve, though single readings can be large or run the other way.

Experiment: qHTS Assay for Identifying Gametocytocidal Compounds (AID 743244);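 note: actives lower the fluorescent signal which means gametocytes are killed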
Details: P. falciparum 3D7 stage III-V gametocytes, alamarBlue, 72 h; max response: hits give low values
In short: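 Using 20,000 stage III–V 3D7 gametocytes per well, compounds were incubated 72 h under 37 °C/5% CO2. Viability was then assessed by 24 h alamarBlue reduction, measured fluorometrically at 525/598 nm.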
% is set by controls: 0 for no effect and ±100 for the full control effect.

| SMILES | max response |
| --- | --- |
| C[n+]1ccccc1/C=N/O | 8.92% (inactive) |
| Cc1cc(OI)c(C(C)C)cc1-c1cc(C(C)C)c(OI)cc1C | 3.81% (inactive) |
| O=C(/C=C/c1ccccc1)OCc1ccccc1 | 18.6% (inactive) |
| CCOc1ccc(C(=O)OCCN(CC)CC)cc1 | 4.91% (inactive) |
| COc1ccc(-c2cc(=O)c3c(O)cc(O[C@@H]4O[C@H](CO[C@@H]5O[C@@H](C)[C@H](O)[C@@H](O)[C@H]5O)[C@@H](O)[C@H](O)[C@H]4O)cc3o2)cc1O | -2.29% (inactive) |
| OCCN1C[C@H](O)[C@@H](O)[C@H](O)[C@H]1CO | 4.21% (inactive) |
| C[N+](C)(C)CC[N+]1(C)Cc2c(Cl)c(Cl)c(Cl)c(Cl)c2C1 | -6.87% (inactive) |
| CCOC(=O)c1cccnc1 | 2.39% (inactive) |
| COc1cc(O)cc(O)c1 | -9.75% (inactive) |
| CNCc1ccccc1 | 8.64% (inactive) |
| O=C(O)c1ccccc1C(=O)Nc1ccc(S(=O)(=O)Nc2nccs2)cc1 | 31% (inactive) |
| CC(=O)Nc1ccc(OCCOCCOc2ccc(NC(C)=O)cc2)cc1 | 1.8% (inactive) |
| COc1nccnc1NS(=O)(=O)c1ccc(N)cc1 | -9.73% (inactive) |
| CN1CCN(C(=O)C2CCCCC2)CC1 | 11.1% (inactive) |
| COc1ccccc1OCC(O)CO (configuration not stated) | 10.4% (inactive) |
| Cn1c([N+](=O)[O-])cnc1COC(N)=O | 1.6% (inactive) |
| CCN[C@H]1CN(CCCOC)S(=O)(=O)c2sc(S(N)(=O)=O)cc21 | 21.3% (inactive) |
| CN[C@@H]1[C@@H](O)[C@@H](O[C@@H]2[C@H](O)[C@H](O[C@H]3OC(CN)=CC[C@H]3N)[C@@H](N)C[C@H]2N)OCC1(C)O (some centres not stated) | -9.46% (inactive) |
| O=c1[nH]c2cc(C(F)(F)F)c(N3CCOCC3)cc2n(CP(=O)(O)O)c1=O | 2.6% (inactive) |

| SMILES | max response |
| --- | --- |
| CC(C)c1cc2c(cc1S(=O)(=O)O)[C@@]1(C)CCC[C@@](C)(C(=O)O)[C@@H]1CC2 | -8.74% (inactive) |
| CCC(C)(CN(C)C)OC(=O)c1ccccc1 (configuration not stated) | -2.53% (inactive) |
| Cc1cc(C)c(NC(=O)CN(CC(=O)O)CC(=O)O)c(C)c1Br | 9.03% (inactive) |
| CCN1CC(CCN2CCOCC2)C(c2ccccc2)(c2ccccc2)C1=O (configuration not stated) | 3.23% (inactive) |
| CN1CC(=O)NC1=N | -8.6% (inactive) |
| COC(=O)N/N=C/c1c[n+]([O-])c2ccccc2[n+]1[O-] | 5.03% (inactive) |
| CC1(c2ccccc2)OC(C(=O)O)=CC1=O (configuration not stated) | 25.1% (inactive) |
| O=C(/C=C/c1ccc(O)c(O)c1)O[C@@H]1C[C@@](OC(=O)/C=C/c2ccc(O)c(O)c2)(C(=O)O)C[C@@H](O)[C@@H]1O | 3.41% (inactive) |
| C[C@@H]1CCC[C@H](C)N1 | 20.8% (inactive) |
| C/C(=C(\CCO)SS/C(CCO)=C(\C)N(C=O)Cc1cnc(C)nc1N)N(C=O)Cc1cnc(C)nc1N | -3.83% (inactive) |
| Cc1ccsc1C(=CCCN1CCC[C@@H](C(=O)O)C1)c1sccc1C | -0.959% (inactive) |
| NC(=O)N[C@@H](CCC(=O)O)C(=O)O | -4.71% (inactive) |
| CC(=O)N[C@H]1[C@H]([C@H](O)[C@H](O)CO)OC(C(=O)O)=C[C@@H]1N=C(N)N | 5.37% (inactive) |
| CN1C(=O)CC(c2ccccc2)C1=O (configuration not stated) | -11.3% (inactive) |
| CC1CCc2cc(F)cc3c(=O)c(C(=O)O)cn1c23 (configuration not stated) | -10.9% (inactive) |
| O=C(Cn1ccnc1[N+](=O)[O-])NCCO | 11.8% (inactive) |
| OCC(O)CS (configuration not stated) | 0.0928% (inactive) |
| Cc1ccc2c(c1)c1c3n2CCNC3CCC1 (configuration not stated) | 5.73% (inactive) |
